Assay results taken from the supplement of paper PMC12636033.
± gives the standard deviation of the averaged measurements. Over roughly 33,000 sequences, “E-score (rank enrichment, -0.5 to 0.5)” has its median near -0.0075; the highest 2% begin near 0.23. The full list was thinned out, with the highest values kept by preference.

Tested on: WT Max(13-93) synthetic (M65Nle)
Assay: PBM 8-mer E-score (E-score (rank enrichment, -0.5 to 0.5)); higher = stronger preferential binding
Procedure: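 Protein binding microarray (universal PBM chip covering all 10-mers in fixed probe flanks) with chemically synthesized human Max(13-93) bHLH-LZ analogs (not full-length Max) bearing noncanonical residues (hArg, Tha, Aib, Nle at 65) and aromatic Cys staples. Read-out per 8-mer (and its reverse complement): E-score (rank-based enrichment, -0.5 to 0.5) and Z-score of median probe intensity.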

Sequence | PBM 8-mer E-score
CTGAAGCC | -0.13 ± 0.039
CCGTGGAG | -0.163 ± 0.06
AATTAGTC | -0.027 ± 0.071
ATACCACG | 0.255 ± 0.015
CGAGCTCC | 0.00928 ± 0.0055
CAGGAATC | -0.216 ± 0.02
ACAATGTA | 0.239 ± 0.034
AGTGGCAC | 0.0667 ± 0.064
ACTAGTAG | 0.11 ± 0.088
ATGACACG | 0.298 ± 0.039
CAATCCAG | 0.0833 ± 0.0029
ATCAACAT | 0.24 ± 0.013
CACATGGA | 0.37 ± 0.02
AATGTGAC | -0.0272 ± 0.014
CCACGCGA | 0.0546 ± 0.083
AATGACAC | 0.239 ± 0.013
CACACGAG | 0.105 ± 0.0042
CCCTCCTA | 0.0972 ± 0.061
AATACATT | 0.132 ± 0.098
ACCAGAAA | 0.0691 ± 0.0064
ACAATACT | 0.117 ± 0.14
ACCGCGCT | -0.146 ± 0.012
ATGCCACG | 0.259 ± 0.059
ATGCTTAA | 0.189 ± 0.046

Sequence | PBM 8-mer E-score
AACAAAAA | 0.113 ± 0.021
GTCGCCGA | -0.0844 ± 0.015
GTAACAAA | 0.126 ± 0.0055
CGATGTGA | -0.114 ± 0.17
CCTAGAAC | -0.0877 ± 0.0018
ACAATTGC | 0.129 ± 0.021
AAGTGGTG | -0.0214 ± 0.11
CTAATATA | 0.203 ± 0.012
GTATGTTA | 0.164 ± 0.091
ATCAAGCA | 0.113 ± 0.0099
AGTTTGTA | 0.074 ± 0.022
AAAACACG | 0.193 ± 0.049
CCTCAACG | -0.187 ± 0.062
CGCACGCG | 0.167 ± 0.051
GTCTCACA | 0.0533 ± 0.04
CATGCAAG | 0.0946 ± 0.011
AAATGGGC | -0.1 ± 0.011
ATGTTTAG | 0.278 ± 0.063
CGCGTGTC | 0.232 ± 0.011
AGTATAAC | 0.0201 ± 0.0067
CCTGGCCC | -0.288 ± 0.052
GACTGACA | -0.0306 ± 0.026
GACGTGGA | -0.0291 ± 0.023
ATCGGTTG | -0.0382 ± 0.099

Sequence | PBM 8-mer E-score
ACGTGGGA | 0.302 ± 0.039
AATGTATC | 0.168 ± 0.036
ATATTAAG | 0.131 ± 0.02
ATGTTATG | 0.251 ± 0.084
ACATGCCT | 0.219 ± 0.077
CCCCTGGC | -0.127 ± 0.042
AACACATG | 0.368 ± 0.0069
AATACATA | 0.211 ± 0.11
CCCTTCTA | 0.2 ± 0.016
AGATAATA | 0.131 ± 0.045
ACGCATAG | 0.0507 ± 0.032
AATAAACC | 0.197 ± 0.028
ATATAAAT | 0.26 ± 0.013
ATAAAGCG | 0.106 ± 0.045
ATATTAGG | 0.244 ± 0.036
AGGAGCAA | -0.034 ± 0.032
ACGTGTAT | 0.4013 ± 0.0019
CCATGTGA | 0.308 ± 0.0086
ATCATCAT | 0.245 ± 0.026
ACGTGACT | 0.282 ± 0.0038
ATTAACGG | 0.153 ± 0.089
CTTGCGTA | 0.0635 ± 0.052
GTGGTGCA | 0.0246 ± 0.1
CAGTCTGC | -0.0522 ± 0.01

Sequence | PBM 8-mer E-score
ACCGCACC | -0.0552 ± 0.13
ACCTCGAT | -0.1167 ± 0.00076
TCGCTACA | -0.0172 ± 0.075
ATAACACG | 0.307 ± 0.0054
CACATGGG | 0.276 ± 0.0049
CCATGCAC | 0.0862 ± 0.038
GTTAAGTA | 0.0433 ± 0.015
AAGTTAAC | 0.18 ± 0.0042
ATTTTGCC | -0.00751 ± 0.0085
CGATAAAA | 0.0372 ± 0.13
CGCGGGGA | -0.172 ± 0.12
AATGTGGG | 0.18 ± 0.032
CACGTATG | 0.0325 ± 0.16
AGATTGGG | 0.0796 ± 0.049
AGCACATG | 0.343 ± 0.004
CACGTTCA | 0.163 ± 0.018
GTACCAAA | 0.104 ± 0.08
CAGCATGA | 0.128 ± 0.022
TCTTACCA | -0.0372 ± 0.041
CCATGTTA | 0.103 ± 0.095
ACTGGTTG | -0.086 ± 0.065
AACCACAC | 0.173 ± 0.0082
ACGCGCCA | 0.0474 ± 0.11
AACGTGAG | 0.132 ± 0.048

Sequence | PBM 8-mer E-score
GTATGAAA | 0.222 ± 0.033
TGTTAACA | 0.317 ± 0.13
ACATGATG | 0.0731 ± 0.012
AGCCGAGG | -0.103 ± 0.058
ACCATGCC | 0.00171 ± 0.051
GAGATCAA | 0.0454 ± 0.094
GACCAGCC | -0.205 ± 0.093
ATGCATGC | 0.203 ± 0.04
CACCCTTA | 0.118 ± 0.056
CGCAGCCA | -0.117 ± 0.093
AGTATAAA | 0.109 ± 0.12
GCAGAAAC | 0.0456 ± 0.087
CGTGGCAC | 0.251 ± 0.063
AGATGTTC | -0.10933 ± 4.9e-05
CGCATTAA | -0.00629 ± 0.02
ATAGCCTG | -0.155 ± 0.11
CGTATTCA | -0.00816 ± 0.064
AACGTAAT | 0.248 ± 0.037
AACCATGG | 0.0463 ± 0.13
CCGCACAA | -0.0967 ± 0.091
AAGGTTCG | 0.00686 ± 0.047
TTACATAA | 0.136 ± 0.048
GTCATCAA | 0.0407 ± 0.073
